Data as given in PubChem BioAssay (Tox21).
Calls of active or inactive are those of the source. Calls come from the whole dose curve; as a rule, active = well fitted curve in the direction sought with a large enough effect in the repeat runs; inconclusive = weak or mixed curves; inactive = flat fitted curve, though single readings scatter.

assay: qHTS assay to test for compound auto fluorescence at 590 nm (red) in HEK293 cells (AID 720679); settings: red autofluorescence 540/590 nm; series mostly up to 91.3 µM; fluorescence, % of fluorescent control: at the top concentration
Description: National Center for Advancing Translational Sciences [NCATS]
NIH Chemical Genomics Center [NCGC]
U.S. Environmental Protection Agency [EPA]
National Institutes of Environmental Health Sciences [NIEHS]
National Toxicology Program [NTP]
U.S. Food and Drug Administration [FDA]
Compound auto fluorescence often interferes with screening of the compound library against various biological targets and signaling pathways. Some of these compounds may have fluorophoric properties. Such properties may interfere with the assay outputs resulting in false positives and/or negatives. To decrease such complications and ensure the compound activities are relevant in terms of biological response, the Tox21 10K compound library was screened for auto fluorescence.
From the fluorophores used as reporter signals in our screening assays, the auto fluorescence equivalencies of compounds against three fluorophores have been evaluated: Triamterene, Fluorescein and Rose Bengal sodium for blue, green and red fluorescence, respectively. The fluorescence intensities were measured using Excitation/Emission wavelengths at 405/460nm, 485/535nm and 540/590nm for blue, green and red labels, respectively. This assay includes the red fluorescence data.
Tox21 Assay Protocol Summary:
2,000 HEK293 cells in 5 uL of culture medium containing 10% dialyzed FBS per well were dispensed into black wall/clear bottom 1536-well plates using a Multidrop Combi Dispenser (Thermo Scientific). The assay plates were incubated for 4-5 hr at 37C to allow cell attachment to the well bottom, followed by the transfer of 23 nL compound or DMSO vehicle by a pintool work station (Kalypsys, San Diego, CA). After the assay plates were incubated overnight at 37C and 5% CO2, fluorescence intensities in the assay plates were measured by an Envision (PerkinElmer, Shelton, CT) plate reader using three labels for measuring blue, green and red fluorescence at […] 460, 535 and 590nm respectively.
% is set by controls: 0 for no effect and ±100 for the full control effect.

Structure (SMILES)	fluorescence, % of fluorescent control	outcome
O=c1[nH]nc(-c2ccc([N+](=O)[O-])o2)o1	-0.102% (inactive)	–
COC(=O)Cc1cccc2ccccc12	-0.207% (inactive)	–
CO[C@@H]1COCC[C@@H]1N[C@@H]1CC[C@@](C(=O)N2CCc3ncc(C(F)(F)F)cc3C2)(C(C)C)C1	0.117% (inactive)	–
CCCCCCCCNC	-0.146% (inactive)	–
CCCCC(CC)COCCC#N (stereo not given)	0.138% (inactive)	–
C[C@H](CN1CCCC1)C(=O)c1ccc(C(F)(F)F)cc1	0.102% [at 46 µM] (inactive)	–
O=C(OCCCCCOC(=O)c1ccccc1)c1ccccc1	0.406% (inactive)	–
Nc1cccc2c(=O)[nH][nH]c(=O)c12	0.331% (inactive)	–
COc1ccc(C(=O)c2ccc(C)cc2)c(O)c1	–	inactive
Cc1cc(C)c(C)c(O)c1	0.329% (inactive)	–
C=CC(C)(O)CC/C=C(/C)CCC=C(C)C (stereo not given)	-0.258% (inactive)	–
O=Cc1ccc([N+](=O)[O-])cc1	-0.213% (inactive)	–
Nc1ccccc1Nc1ccccc1	0.29% (inactive)	–
O=C(O)c1cc(C(=O)O)c(C(=O)O)cc1C(=O)O	0.161% (inactive)	–
CCOc1ccc2c(c1)C(C)CC(C)(C)N2 (stereo not given)	-0.0739% (inactive)	–
O=C(O)COCC(=O)O	0.313% (inactive)	–
COc1ccc(C(=O)Nc2ccccc2)cc1[N+](=O)[O-]	0.559% (inactive)	–
O=c1c2ccccc2oc2ccccc12	-0.153% (inactive)	–
CCCCOC(=O)C(C)Oc1ccc(Oc2ccc(C(F)(F)F)cn2)cc1 (stereo not given)	-0.057% (inactive)	–
CCOCCn1c(N2CCCN(C)CC2)nc2ccccc21	-0.217% [at 46 µM] (inactive)	–

Structure (SMILES)	fluorescence, % of fluorescent control	outcome
CC(C)=CCC[C@H](C)CCO	0.0869% (inactive)	–
CC[C@H](NC(C)C)[C@H](O)c1ccc(O)c2[nH]c(=O)ccc12	-0.0988% [at 46 µM] (inactive)	–
CC(C)(C)NCC(O)COc1ccc(NC(=O)NC2CCCCC2)cc1 (stereo not given)	0.0444% [at 46 µM] (inactive)	–
N#C[C@@H]1CC(F)(F)CN1C(=O)CNC1CC2CCC(C1)N2c1ncccn1 (stereo not given in full)	-0.55% (inactive)	–
Cc1c(Cl)cccc1[N+](=O)[O-]	-0.81% (inactive)	–
CC(C(=O)O)c1ccc(/C=C2\CCCCC2=O)cc1 (stereo not given)	0.625% [at 46 µM] (inactive)	–
O=C(O)c1ccc(O)c(O)c1	-0.152% (inactive)	–
C[C@H]1C[C@H]2[C@@H]3CCC4=CC(=O)C=C[C@]4(C)[C@@]3(F)[C@@H](O)C[C@]2(C)[C@@]1(O)C(=O)COP(=O)(O)O	-0.177% (inactive)	–
O=C(N[C@@H](Cc1ccccc1)[C@@H](O)C(=O)N1C[C@@H](O)[C@@H](O)C1)c1cc2cc(Cl)ccc2[nH]1	-0.633% (inactive)	–
CC(=O)S[C@H](C(=O)N[C@H]1Cc2ccccc2[C@H]2CCC[C@@H](C(=O)O)N2C1=O)C(C)C	0.273% (inactive)	–
O=C(OC1C[C@H]2CC[C@@H](C1)[N+]21CCCC1)C(O)(c1ccccc1)c1ccccc1 (stereo not given in full)	0.252% [at 46 µM] (inactive)	–
NCCOCCOCCN	0.014% (inactive)	–
C1CCN(CN2CCCCC2)CC1	-0.368% (inactive)	–
CCCC(=O)OCCC(C)C	-0.621% (inactive)	–
OCC(O)c1ccccc1 (stereo not given)	0.0695% (inactive)	–
C=CC(C)CCC=C(C)C (stereo not given)	-0.108% (inactive)	–
Clc1nc2ccccc2nc1Cl	-0.173% [at 95.7 µM] (inactive)	–
O=C(O)c1c2ccccc2cc2ccccc12	-0.631% (inactive)	–
O=C(O)CNc1ccccc1	0.131% (inactive)	–
CC(C)(O)C(=O)O	-0.0824% (inactive)	–
